tim10-1 inh: growth inhibitors of tim10-1 mutant yeast, primary screen, luminescence, uHTS; 2.2% of 330,000 active; inhibition, % at 20 µM; S. cerevisiae tim10-1 ts strain growth, BacTiter-Glo, 24 h;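 active means inhibition of at least 40%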;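 further: mutant grown at 25 °C; 0% = DMSO wells with yeast and 100% = wells holding no yeast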
tim23-1 inh: growth inhibitors of tim23-1 mutant yeast, primary screen, luminescence, uHTS | S. cerevisiae tim23-1 growth, BacTiter-Glo luminescence, 24 h | inhibition, % at 20 µM | 1.3% of 330,000 active | AID 463212, 2010;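 active means growth inhibition of the mutant yeast at or above 50%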;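 further: temperature-sensitive mutant grown at 25 °C; plate controls were DMSO-treated mutant yeast for no effect and medium wells lacking yeast for full effect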
NLRP3 yeast inh: NALP3 inflammasome inhibitors in reconstituted yeast, primary screen, luminescence, uHTS; Yeast reconstituted NLRP3/ASC/caspase-1, beta-gal luminescence, 24 h; inhibition, % at 10 µM; 0.39% of 330,000 active;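 active means inhibition of 50% or more; inactive means inhibition below 50%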;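 further: plate controls were induced DMSO wells for no effect and uninduced yeast grown without galactose for full effect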
TIM10 inh: growth inhibitors of isogenic TIM10 control yeast, primary screen, counter-screen for tim10-1 yeast inhibitor project, luminescence, uHTS; S. cerevisiae TIM10 strain growth, BacTiter-Glo luminescence, 24 h; inhibition, % at 10 µM; 1.4% of 330,000 active;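 active means inhibition of 40% or more at the single tested concentration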;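 further: wild-type TIM10 isogenic control strain grown at permissive 25 °C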
Yeast superoxide: reduction of superoxide in aged yeast, primary screen, HTS. superoxide response (% of plate mean), % at 10 µM. 0.18% of 330,000 active. S. cerevisiae aged cells, superoxide DHE fluorescence; stronger effect = lower value. AID 2690, 2010;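 active means superoxide response under a set limit, about three screen SD below normal, cut at about 65% in these data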;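 further: yeast aged for seven days with compound at 30 °C before DHE staining; 100% = average MFI of all compound-treated wells on the plate with controls excluded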
NALP3 yeast conf: NALP3 inhibitors retested in yeast, confirmation, luminescence, single concentration; shares compounds with NLRP3 yeast inh; yeast expressing human NALP3; inhibition, % at 10 µM; 81% of 1,300 active; in the data active means inhibition above about 48%
Casp1-ASC yeast: CASP1-PYCARD signaling inhibition in yeast, confirmatory test, counterassay for NLRP3 inhibitor program, one-dose; inhibition, % at 10 µM; shares compounds with NLRP3 yeast inh; yeast expressing Caspase-1-ASC, luminescence counter screen; 66% of 1,000 active
NALP3 yeast rt: NALP3 inhibitors in yeast, repeat test, confirmation, luminescence, single concentration, retest. shares compounds with NLRP3 yeast inh. yeast expressing human NALP3, luminescence read-out. inhibition, % at 10 µM. 53% of 1,000 active
Starred values were filed as active, the others as inactive. In the library only some 3.8% were active in any assay of this set; here they are far more common. Unless noted, no stated cut-off is given here; in the data, active means inhibition above about 50%; inactive means the rest.

Results for COC(=O)c1ccc(/C=C(\C#N)c2ccccn2)cc1 ?
tim10-1 inh: -3; tim23-1 inh: 23; NLRP3 yeast inh: 63*; TIM10 inh: -7; Yeast superoxide: 96; NALP3 yeast conf: 52*; Casp1-ASC yeast: 47; NALP3 yeast rt: 50

How did CCCCCCCCCCCCOC(=O)C[N+](C)(C)C do in these assays?
tim10-1 inh: 30; tim23-1 inh: 19; NLRP3 yeast inh: 54*; TIM10 inh: -41; Yeast superoxide: 99; NALP3 yeast conf: 46; Casp1-ASC yeast: 59*; NALP3 yeast rt: 52*

What do the screens show for `Cc1c(C(=O)NCCC2=CCCCC2)oc2ccc(S(=O)(=O)N3CCOCC3)cc12`?
tim10-1 inh: 9; tim23-1 inh: 26; NLRP3 yeast inh: 58*; TIM10 inh: 23; Yeast superoxide: 102; NALP3 yeast conf: 62*; Casp1-ASC yeast: 55*; NALP3 yeast rt: 43

What do the screens show for `CCOc1ccc(N2CC(C(=O)Nc3cccnc3)CC2=O)cc1` (stereo unspecified)?
tim10-1 inh: -3; tim23-1 inh: -1; NLRP3 yeast inh: -8; TIM10 inh: -3; Yeast superoxide: 87

What do the screens show for `Cn1c(SCc2nc(-c3ccc(Cl)cc3)no2)nnc1-c1ccco1`?
tim10-1 inh: 21; tim23-1 inh: 39; NLRP3 yeast inh: 53*; TIM10 inh: 5; Yeast superoxide: 97; NALP3 yeast conf: 66*; Casp1-ASC yeast: 49; NALP3 yeast rt: 37

How did CC(C)c1ccc(N(C(=O)CNC(=O)c2ccco2)C(C(=O)NC2CCCC2)c2ccncc2)cc1 (stereo unspecified) do in these assays?
tim10-1 inh: 22; tim23-1 inh: 23; NLRP3 yeast inh: -2; TIM10 inh: -8; Yeast superoxide: 90

Results for COc1ccc(-c2ccc(S(=O)(=O)N3CCCC3)cc2)cc1 ?
tim10-1 inh: -12; tim23-1 inh: 28; NLRP3 yeast inh: 53*; TIM10 inh: 12; Yeast superoxide: 103; NALP3 yeast conf: 47; Casp1-ASC yeast: 54*; NALP3 yeast rt: 44

Results for Cc1ccc(NS(=O)(=O)c2ccc(C(=O)N3CCN(c4ncccn4)CC3)cc2)cc1 ?
tim10-1 inh: 7; tim23-1 inh: -1; NLRP3 yeast inh: 19; TIM10 inh: 12; Yeast superoxide: 106

How did Cc1ccc2c(c1)C(CCN)C(=O)N2Cc1ccccc1 (stereo unspecified) do in these assays?
tim10-1 inh: 11; tim23-1 inh: 19; NLRP3 yeast inh: 51*; TIM10 inh: -2; Yeast superoxide: 94; NALP3 yeast conf: 68*; Casp1-ASC yeast: 52*; NALP3 yeast rt: 51*

How did O=S1(=O)c2ccccc2N=NN1Cc1ccc(Cl)c(Cl)c1 do in these assays?
tim10-1 inh: 28; tim23-1 inh: -3; NLRP3 yeast inh: 6; TIM10 inh: 14; Yeast superoxide: 113

What do the screens show for `O=C(COc1ccc(Cl)cc1)Nc1cccc(-c2ccc(N3CCOCC3)nn2)c1`?
tim10-1 inh: -12; tim23-1 inh: -5; NLRP3 yeast inh: 61*; TIM10 inh: -1; Yeast superoxide: 98; NALP3 yeast conf: 75*; Casp1-ASC yeast: 49; NALP3 yeast rt: 46

Results for CC(=O)NC(Cc1ccccc1F)C(=O)NC1CCN(C(=O)NCc2ccccc2)CC1 (stereo unspecified) ?
tim10-1 inh: 0; tim23-1 inh: 4; NLRP3 yeast inh: 7; TIM10 inh: -15; Yeast superoxide: 128

Results for COc1ccc(OC)c(N(C)S(=O)(=O)c2cc3c(cc2C)NC(=O)CO3)c1 ?
tim10-1 inh: -17; tim23-1 inh: -4; NLRP3 yeast inh: 17; TIM10 inh: -11; Yeast superoxide: 110

Results for O=C(Oc1ccc2c(=O)c(Oc3ccc4ccccc4c3)coc2c1)c1ccco1 ?
tim10-1 inh: 26; tim23-1 inh: 22; NLRP3 yeast inh: -5; TIM10 inh: 40; Yeast superoxide: 97

Results for CCOC(=O)Oc1c(OC)cc(C(=O)O[C@@H]2C[C@@H]3CN4CCc5c([nH]c6cc(OC)ccc56)[C@H]4C[C@@H]3[C@H](C(=O)OC)[C@H]2OC)cc1OC ?
tim10-1 inh: 16; tim23-1 inh: 10; NLRP3 yeast inh: 20; TIM10 inh: 2; Yeast superoxide: 91

Assay outcomes as filed in PubChem.
